High-throughput results deposited in PubChem by several laboratories.
Only some compounds are listed: those with a hit (about 1.6% of all), similar ones and a draw of the others.
Rce1 inhib: yeast Ras-converting enzyme inhibition; calls only; AID 2563; yeast membranes, quenched prenylated peptide cleavage fluorescence; Q03530; hit rate 0.27% among 290,000;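 active = fall in fluorescence gain of 50% or more versus controls, with final raw signal at or below 3038400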;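 note: plate controls were neutral control wells for no effect and wells lacking membranes for full effect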
Target sequence (Q03530 whole entry, looked up): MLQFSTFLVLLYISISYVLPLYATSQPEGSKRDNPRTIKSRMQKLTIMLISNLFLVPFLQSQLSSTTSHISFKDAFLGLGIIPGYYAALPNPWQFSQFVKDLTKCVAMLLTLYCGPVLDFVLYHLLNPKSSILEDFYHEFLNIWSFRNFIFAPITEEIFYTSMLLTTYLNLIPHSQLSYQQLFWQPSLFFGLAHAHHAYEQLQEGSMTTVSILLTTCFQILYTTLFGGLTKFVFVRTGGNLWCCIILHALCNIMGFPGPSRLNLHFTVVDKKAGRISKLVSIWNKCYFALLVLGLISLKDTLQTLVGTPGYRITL
PERK inhibitor: inhibitors of human PERK kinase | Q9NZJ5 | hit rate 0.17% among 220,000 | inhibition, % at 5.6 µM | CHO PERK-DD fusion, SEAP luminescence translation reporter;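 active = inhibition above the mean inhibition of all tested compounds plus 3 SD, set separately per screening campaign, cut at about 2.9% in these data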;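 note: PERK kinase domain activated by AP20187 dimerizer at 100 nM; 0% = DMSO with dimerizer and 100% = rapamycin at 8.4 µM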
Yeast superoxide: yeast age-related superoxide inhibition as caloric restriction mimetic | S. cerevisiae aged cells, superoxide DHE fluorescence; active compounds read low | superoxide response (% of plate mean), % at 10 µM | hit rate 0.18% among 330,000;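 active = superoxide response under a set limit, about three screen SD below normal, cut at about 65% in these data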;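 note: yeast aged for seven days with compound at 30 °C before DHE staining; 100% = average MFI of all compound-treated wells on the plate with controls excluded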
NALP3 yeast inh: inhibitors of NALP3 inflammasome in yeast; Yeast reconstituted NLRP3/ASC/caspase-1, beta-gal luminescence, 24 h; inhibition, % at 10 µM; hit rate 0.39% among 330,000;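 active = inhibition of 50% or more; inactive = inhibition below 50%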;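 note: plate controls were induced DMSO wells for no effect and uninduced yeast grown without galactose for full effect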
V-ATPase pHluor: alters yeast V-ATPase proton transport. S. cerevisiae, pHLuorin cytosolic pH fluorescence. response, % at 10 µM. hit rate 0.37% among 350,000; in the data active = response mostly above about 7.3%, no sharp cut-off; inactive = mostly below about 5.4%; note: actives read high
NALP1 yeast inh: blocks the NALP1 inflammasome reconstituted in yeast; S. cerevisiae NALP1/ASC/caspase-1 growth, X-gal OD620, 72 h; inhibition, % at 10 µM; hit rate 0.61% among 280,000; AID 2071; in the data active = inhibition mostly above about 24%, no sharp cut-off; inactive = mostly below about 32%
VATPase regulator: modulates yeast V-ATPase proton transport; hit rate 2% among 980; S. cerevisiae pHLuorin cytosolic pH; shares compounds with V-ATPase pHluor; response, % at 10 µM; in the data active = response above about 24%;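 note: plate controls were vehicle wells for no effect and positive control wells for full effect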
Numbers without * were called inactive; i = inactive; / = no result given.

SMILES	Rce1 inhib	PERK inhibitor	Yeast superoxide	NALP3 yeast inh	V-ATPase pHluor	NALP1 yeast inh	VATPase regulator
CCOC(=O)c1[nH]c2ccccc2c1NC(=O)c1nonc1C	i	0	102	14	-3	23	-30
Cc1nn(CC2CC2)c(=O)n1-c1ccc(Cl)cc1	i	1	107	6	-1	14	1
N#C/C(=C\c1ccco1)C(=O)Nc1ccc(S(N)(=O)=O)cc1	i	0	89	-1	8.6*	-7	-7
CN(CC(=O)Nc1cc(S(=O)(=O)N2CCOCC2)ccc1Cl)C1CCS(=O)(=O)C1 (stereo unspecified)	i	1	116	11	7.6*	15	4
COc1ccc(Cl)cc1NC(=S)NCCSc1ccc(C)cc1	i	0	107	22	7.6*	-17	4
O=[N+]([O-])c1c(NCc2ccccc2)cc(N2CCc3ccccc3C2)c2nonc12	i	1	90	16	5.8*	18	2
O=C(Nc1ccccc1)OCc1cnc(Cl)s1	i	0	116	21	7.0*	-9	2
CCOC(=O)Nc1ccc2c(c1)N(C(=O)CCN(CC)CC)c1ccccc1CC2	i	/	94	8	7.8*	25	-3
CCCN1CCC(=NNc2ccc(S(=O)(=O)N3CCOCC3)cc2[N+](=O)[O-])CC1	i	1	83	5	0	34	/
CC(C)COC(=O)N(C)C[C@@H]1OCc2cnnn2CCCC(=O)N([C@H](C)CO)C[C@H]1C	/	/	/	/	0	/	/
Cc1ccccc1C(=O)NC(=S)NC1CCSC1=O (stereo unspecified)	i	1	88	-12	0	22	/
CC(=O)Nc1ccc(NC(=O)c2ccc(NS(=O)(=O)c3cc(C(C)(C)C)ccc3C)cc2)cc1	i	1	90	9	1	7	/
Cn1nc(C(=O)NNC(=O)c2ccccc2Br)c2ccccc2c1=O	/	/	/	14	9.5*	/	4
N#C/C(=C/c1ccc(-c2ccc(S(N)(=O)=O)cc2)o1)C(=O)Nc1ccccc1	i	0	100	4	-1	16	/
NS(=O)(=O)c1ccc(NN=C2CCN(Cc3ccccc3)CC2)c([N+](=O)[O-])c1	i	0	97	8	16*	16	4
COc1ccc(NS(=O)(=O)CC(C)C)c(OC)c1	i	1	103	9	11*	33	0
CC1CN(C2CCN(C(=O)c3ccccc3)CC2)CC(C)O1 (stereo unspecified)	i	0	105	13	9.3*	19	1
Cc1nn(CC2CC2)c(=O)n1-c1ccc(C(C)C)cc1	i	1	106	18	-2	11	/
CC(=O)Oc1ccc2c(c1)C(=O)CCCCCC(=O)O2	/	/	/	/	-1	/	/
CC(=O)Nc1ccc(NC(=O)CSc2nnc(N)n2-c2ccccc2)cc1	/	/	/	/	1	/	/
Cc1ccc(Cn2cccc2/C=C2/C(=N)N3C=CSC3=NC2=O)cc1	i	0	103	4	4	12	/
Cc1ccc(NC(=O)c2ncn(CCCNCC3CCCCC3)n2)cc1C	/	/	/	/	2	/	/
COc1ccc(C)cc1S(=O)(=O)NCC(c1ccc2c(c1)OCO2)N1CCOCC1 (stereo unspecified)	i	/	105	4	11*	/	-4
COc1ccc(CN2C(=O)C(CC(=O)NCCc3ccccn3)CC(C(=O)N(C)C)=C2C)cc1 (stereo unspecified)	/	/	/	/	0	/	/
CC1CN(C(=O)c2ccc(C(=O)c3ccccc3)cc2)CC(C)O1 (stereo unspecified)	i	1	98	12	11*	5	-2
SMILES	Rce1 inhib	PERK inhibitor	Yeast superoxide	NALP3 yeast inh	V-ATPase pHluor	NALP1 yeast inh	VATPase regulator
COc1ccc(NC(=O)CSc2nc(O)cc(=O)n2C)cc1	i	0	86	12	-1	23	/
Nc1cc(=O)nc2cn[nH]n12	/	/	/	/	4	/	/
COc1ccc(S(=O)(=O)NCC(c2ccc3c(c2)OCO3)N2CCOCC2)cc1C (stereo unspecified)	i	/	87	22	0	/	/
NS(=O)(=O)c1ccc(CCNS(=O)(=O)c2ccc3c(c2)NC(=O)CO3)cc1	i	/	124	10	9.4*	0	2
O=C(NC(=S)NC1CCSC1=O)c1cccs1 (stereo unspecified)	i	0	96	-17	8.3*	-8	3
Cn1c(SCC(=O)Nc2ccccc2)nc(O)cc1=O	i	0	104	11	8.9*	1	-1
CC1CCc2c(sc(NC(=O)Cn3nc(C(F)(F)F)c4c3CCCCC4)c2C#N)C1 (stereo unspecified)	/	0	99	10	0	10	/
CCS(=O)(=O)Nc1ccc(-c2ccc(NS(=O)(=O)CC)c(OC)c2)cc1OC	i	0	105	1	-2	28	/
O=C1C=C(NCc2ccc(Cl)cc2Cl)C2(CCCCC2)O1	i	-1	85	10	10*	14	4
CC(=O)Nc1ccc(NC(=O)c2ccc(C)c(S(=O)(=O)Nc3cccc(C)c3)c2)cc1	i	-1	90	3	10*	18	0
O=C(Nc1ccc(Cl)c(Cl)c1)OCc1cnc(Cl)s1	i	-1	104	-24	2	16	/
Cc1ccc(S(=O)(=O)N2CCOCC2)cc1NC(=O)CN(C)C1CCS(=O)(=O)C1 (stereo unspecified)	i	1	105	-8	-1	/	/
CN[C@H]1C[C@H]2c3[nH]c4ccccc4c3CCN2C(=O)[C@H]1[C@H](C)O	/	/	/	/	-2	/	/
CCN(C(=O)COC(=O)c1cc(-c2ccccc2)nc2ccc(Br)cc12)C1CCS(=O)(=O)C1 (stereo unspecified)	i	0	107	18	10.0*	5	-1
N=C1/C(=C/c2cccn2Cc2ccc(F)cc2)C(=O)N=C2SC=CN12	i	0	99	6	11*	12	-1
C1CCCN(c2nc3nonc3nc2N2CCCCCC2)CC1	i	1	100	5	0	6	/
CC1CN(C2CCN(S(=O)(=O)c3ccccc3)CC2)CC(C)O1 (stereo unspecified)	i	1	100	13	9	22	/
CCn1c(CN2CCC(C)CC2)nc2cc(S(=O)(=O)N3CCCCC3)ccc21	/	/	/	/	0	/	/
N#Cc1c(NC(=O)Cn2nc(C(F)(F)F)c3c2CCCC3)sc2c1CCC2	i	0	88	11	10*	-26	14
CN(C)C(=O)CN1CCN(c2nc3nonc3nc2N2CCCCC2)CC1	i	0	92	5	13*	-16	2
O=C(C1CCCCC1)N1C[C@H](O)[C@@H](n2cc(C3CC3)nn2)C[C@@H]1c1ccccc1	/	/	/	/	-2	/	/
CCOC(=O)c1[nH]c2ccc(Cl)cc2c1NC(=O)c1nonc1C	i	0	93	-2	1	9	/
COc1ccccc1NC(=S)NCCSc1ccc(Cl)cc1	i	0	96	7	-1	17	/
